Shown are actives, neighbours in structure and some others; about 5.7% of the full set was active somewhere.
FAS-TE inh – FAS thioesterase (human) inhibition; recombinant FAS-TE, OMFH fluorogenic substrate, fluorescence endpoint; inhibition, % at 15 µM; 360,000 tested, 0.67% active; AID 602261;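 active = compounds whose normalised, plate-corrected inhibition of enzyme fluorescence in the single-dose primary screen is 50% or more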
GRIN3A LBD mod – modulates the human NR3A ligand-binding domain; NR3A LBD differential scanning fluorimetry, Tm shift; 0% = protein alone, 100% = glycine-bound protein; Tm shift relative to glycine control, % at 25 µM; 340,000 tested, 2.5% active; AID 1259313;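 active = melting temperature shift of at least 10% of the positive control shift, at one fixed dose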
MPTP block – permeability transition pore inhibition; isolated mouse mitochondria, Ca2+ swelling absorbance, 30 min; inhibition, % at 10 µM; 360,000 tested, 1.4% active; AID 602449;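 active = inhibition of 50% or more, scaled per plate between neutral and stimulator controls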
rCAG RNA binder – molecules binding r(CAG) RNA repeats. AID 651821. r(CAG) RNA repeat, TO-PRO-1 dye displacement fluorescence. inhibition, % at 3 µM. 370,000 tested, 1.3% active;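 active = inhibition above the plate cutoff, the mean of all test compounds on that plate plus 3 SD, cut at about 35% in these data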;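 also: higher means more dye released from RNA so lower well fluorescence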
Myeloid diff MLP – myeloid differentiation induction. ER-HoxA9 myeloid progenitors, lysozyme-GFP differentiation, flow cytometry. calls only at 10 µM. 360,000 tested, 1% active. AID 624256;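 active = normalized GFP-positive differentiation at or above the plate's own cutoff, the solvent-only control mean plus 3 SD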;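 also: cells exposed to compound for four days before flow analysis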
FAS-TE inh conf – confirmation of human fatty acid synthase thioesterase inhibitors; shares compounds with FAS-TE inh; recombinant FAS-TE, OMFH fluorogenic substrate, fluorescence; inhibition, % at 15 µM; 2,300 tested, 45% active; AID 624325;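 active = compounds inhibiting the enzyme by at least 50% at 15 µM in any one of the replicates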
Rh123 counter – Rhodamine 123 counter-screen of mitochondrial pore hits. shares compounds with MPTP block. isolated mitochondria, membrane potential, Rhodamine 123 fluorescence. inhibition, % at 10 µM. 5,000 tested, 78% active; in the data active = inhibition above about 22%
rCAG binder conf – r(CAG) RNA repeat binding, confirmation; shares compounds with rCAG RNA binder; TO-PRO-1 dye displacement fluorescence; 4,300 tested, 70% active; inhibition, % at 3 µM; AID 652065;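 active = inhibition above a per-plate cutoff, the mean inhibition of sample wells plus 3 SD, cut at about 35% in these data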;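 also: loss of TO-PRO-1 fluorescence as compound displaces dye from 1x1 AA loop RNA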
DNA CAG counter – DNA CAG dye complex inhibition counter-screen; shares compounds with rCAG RNA binder; d(CAG) DNA oligo TO-PRO-1 dye displacement, fluorescence; inhibition, % at 3 µM; 4,300 tested, 94% active; AID 652068;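 active = inhibition above its plate's cutoff, the mean test-well inhibition plus 3 SD, cut at about 4.8% in these data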;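 also: hits displace the dye from DNA and so lower well fluorescence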
dCAG dye DR – DNA CAG dye complex inhibition, dose response counter-screen; shares compounds with rCAG RNA binder; DNA CAG/GTC duplex TO-PRO-1 dye displacement fluorescence; IC50, µM; 250 tested, 20% active; in the data active = IC50 below about 10 µM
Each line names hits and unclear results; the compound was inactive in the other large screens (follow-up assays come after a bar, where shown).

CCOC(=O)[C@]12CCCC=C1N(Cc1ccc(OC)cc1)C(=O)[C@@H]2CC(=O)NCCCN1CCCC1=O	none (no result: FAS-TE inh, GRIN3A LBD mod, MPTP block, Myeloid diff MLP)
O=CN1CCN(C(=O)C2CCN(c3ncnc4c3sc3cccc(F)c34)CC2)CC1	none (no result: FAS-TE inh, GRIN3A LBD mod, MPTP block, Myeloid diff MLP)
COC(=O)[C@]12C[C@H](CC(=O)N3CCCC3)C(=O)N(Cc3ccccc3)C1=C[C@H](C1CCCC1)O[C@@H]2C	none (no result: FAS-TE inh, GRIN3A LBD mod, MPTP block, Myeloid diff MLP)
CCOc1ccc(S(=O)(=O)N(C(=O)c2ccco2)c2cc3sc(=O)oc3c3ccccc23)cc1	FAS-TE inh 51, rCAG RNA binder 78 | FAS-TE inh conf inactive | rCAG binder conf 48 | DNA CAG counter 26
N#Cc1c(C(F)(F)F)cc(-c2cccs2)nc1SC(C(=O)O)c1ccccc1 (stereo not drawn)	FAS-TE inh 75, rCAG RNA binder 78 | FAS-TE inh conf 82 | rCAG binder conf 77 | DNA CAG counter 31 | dCAG dye DR inactive
O=S1(=O)c2ccc(N3CCCC3)cc2Oc2ccccc2CN1Cc1cn(Cc2ccc(F)cc2)nn1	none (no result: FAS-TE inh, GRIN3A LBD mod, MPTP block, Myeloid diff MLP)
N#CC(C#N)=Cc1cn(-c2ncc(C(F)(F)F)cc2Cl)c2ccccc12	none
Cc1ccc(S(=O)(=O)N(C(=O)c2ccco2)c2cc3sc(=O)oc3c3ccccc23)cc1	FAS-TE inh 53, rCAG RNA binder 88 | FAS-TE inh conf inactive | rCAG binder conf 40 | DNA CAG counter 17
O=C(CSc1nnc(-c2cccnc2)n1-c1ccc(Cl)cc1)Nc1ccccc1-c1ccccc1	none (no result: FAS-TE inh, GRIN3A LBD mod, MPTP block, Myeloid diff MLP)
O=Cc1ccc(OC(=O)c2cc(Cl)nc3ccccc23)cc1	none
CC(C)C[C@H](NC(=O)c1ccco1)C(=O)N1CCC[C@H]1C(=O)NCc1ccccc1	none (no result: FAS-TE inh, GRIN3A LBD mod, MPTP block, Myeloid diff MLP)
C=CCOc1c(Br)cc(/C=N/Nc2ccc(C(=O)O)cc2)cc1OCC	FAS-TE inh 54, rCAG RNA binder 83 | FAS-TE inh conf 72 | rCAG binder conf 66 | DNA CAG counter 26
O=C(Nc1ccc2c3c(cccc13)CC2)c1cccc([N+](=O)[O-])c1	none
Cc1cccc(NC(=S)NNC(=O)COc2ccc(Cl)cc2Cl)c1	MPTP block 55, rCAG RNA binder 45 | Rh123 counter 52 | rCAG binder conf inactive | DNA CAG counter 10
O=C(N/N=C/c1cc([N+](=O)[O-])cc([N+](=O)[O-])c1O)C(O)(c1ccccc1)c1ccccc1	FAS-TE inh 52, rCAG RNA binder 68 | FAS-TE inh conf 61 | rCAG binder conf 71 | DNA CAG counter 30
CC(=O)c1ccc(OCCCC(=O)NCc2nnc3ccccn23)cc1	none
Cc1ccc(S(=O)(=O)N2[C@@H](c3ccc(C(C)(C)C)cc3)C(C(=O)O)=CC[C@H]2c2ccc(Cl)c(Cl)c2)cc1	FAS-TE inh 55, rCAG RNA binder 68 | FAS-TE inh conf inactive | rCAG binder conf 49 | DNA CAG counter 24
Cn1ncc2c(Nc3cccc(Cl)c3)nc(Nc3cccc(Cl)c3)nc21	FAS-TE inh 57, GRIN3A LBD mod 31, rCAG RNA binder 36 | FAS-TE inh conf inactive | rCAG binder conf inactive | DNA CAG counter 7.5
COc1ccccc1CCn1cnc(-c2ccccc2F)c1CC(C)C	none (no result: FAS-TE inh, GRIN3A LBD mod, MPTP block, Myeloid diff MLP)
Cc1ccc(NC(=O)c2ccccc2NS(=O)(=O)c2ccc(Cl)s2)cc1S(=O)(=O)N1CCOCC1	GRIN3A LBD mod 24, MPTP block 99, rCAG RNA binder 87 | Rh123 counter 77 | rCAG binder conf 90 | DNA CAG counter 69
COc1ccc(-c2nn(-c3ccccc3)cc2/C=N/NC(=O)c2cccc(S(=O)(=O)Nc3ccccc3Cl)c2)cc1	FAS-TE inh 59, GRIN3A LBD mod 22, rCAG RNA binder 59 | FAS-TE inh conf inactive | rCAG binder conf 55 | DNA CAG counter 29
CCCCCCCCN1C(=O)[C@@H](CC(=O)N2CCCCC2)C[C@@]2(C(=O)OC)C1=C[C@H](C1CCCC1)O[C@@H]2C	none (no result: FAS-TE inh, GRIN3A LBD mod, MPTP block, Myeloid diff MLP)
COc1ccccc1N1CCN(C(=S)NC(=O)/C=C/c2ccccc2)CC1	none
Cn1c(Cc2cccs2)nnc1SCC(=O)Nc1ccc(C(N)=O)cc1	none
O=S(=O)(O)c1cc(O)c2c(O)c(N=Nc3cc(Cl)ccc3O)c(S(=O)(=O)O)cc2c1	none (no result: rCAG RNA binder)
CC(=O)c1sc(-c2ccc(F)cc2)cc1NS(=O)(=O)c1ccc(C)cc1	none
Cc1ccc(S(=O)(=O)N(CC(=O)NC2CCC(C)CC2)c2cc(C)cc(C)c2)cc1 (stereo not drawn)	none (no result: FAS-TE inh, GRIN3A LBD mod, MPTP block, Myeloid diff MLP)
O=C(NC(C(=O)N/N=C/c1cc([N+](=O)[O-])ccc1O)c1n[nH]c(=O)c2ccccc12)c1ccccc1 (stereo not drawn)	FAS-TE inh 67, rCAG RNA binder 84 | FAS-TE inh conf 78 | rCAG binder conf 66 | DNA CAG counter 28
CCN(CC)S(=O)(=O)c1cccc(-c2n[nH]c(=S)n2/N=C/c2ccc(OC(F)F)cc2)c1	FAS-TE inh 52, rCAG RNA binder 78 | FAS-TE inh conf inactive | rCAG binder conf 64 | DNA CAG counter 22
CC(C)(C)c1ccc(OC(=O)Nc2ccc(O)c(C(=O)O)c2)cc1	FAS-TE inh 50, rCAG RNA binder 54 | FAS-TE inh conf 63 | rCAG binder conf 37 | DNA CAG counter 11
COc1ccc(Nc2ncnc3ccc(C)cc23)cc1	none
CC1CCN(S(=O)(=O)c2ccc3c(c2)c(=O)c(C(=O)NCc2cccs2)cn3C)CC1	FAS-TE inh 65, rCAG RNA binder 43 | FAS-TE inh conf inactive | rCAG binder conf inactive | DNA CAG counter 7.5
C=CCn1c(SCc2ccc(Br)cc2F)nc2cc(C(=O)O)ccc2c1=O	FAS-TE inh 62, rCAG RNA binder 57 | FAS-TE inh conf 65 | rCAG binder conf 60 | DNA CAG counter 22
COc1ccccc1N1C(=O)S/C(=C\c2cc(C)n(C)c2C)C1=O	none
COc1ccc(-c2cc(=O)oc3c(C)c(OCc4nn[nH]n4)ccc23)cc1	FAS-TE inh 62, rCAG RNA binder 39 | FAS-TE inh conf 69 | rCAG binder conf inactive | DNA CAG counter 5.7
Cn1ncc2c(Nc3ccc(Br)cc3)nc(Nc3ccc(Br)cc3)nc21	FAS-TE inh 50, rCAG RNA binder 49 (no result: GRIN3A LBD mod) | FAS-TE inh conf inactive | rCAG binder conf inactive | DNA CAG counter 13
COC(=O)[C@]12C[C@H](CC(=O)N3CCN(C(=O)C4CC4)CC3)C(=O)N(Cc3cccc4ccccc34)C1=C[C@H](C(C)C)O[C@@H]2C1CC1	none (no result: FAS-TE inh, GRIN3A LBD mod, MPTP block, Myeloid diff MLP)
